CSC inhib: cancer stem cell viability inhibitors, primary screen, luminescence; actives 1.1% (n = 300,000); AID 2717, 2010; cancer stem cell-like cells viability; inhibition, % at 7.5 µM; in the data active means inhibition above about 75%; inconclusive means no clear call, values can overlap the other calls; tested in HMLE shEcad cells
PP1 counter: PP1-alpha phosphatase inhibitors, primary screen, counter-screen for PP5 inhibitor project, biochemical, fluorescence, OMFP substrate, single point | actives 0.9% (n = 320,000) | inhibition, % at 6.7 µM | AID 2235, 2010 | purified PP1alpha;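 active means inhibition above the mean inhibition of all tested compounds plus 3 SD, computed separately for each screening campaign, cut at about 15% in these data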
Target sequence (P62136 whole entry, looked up): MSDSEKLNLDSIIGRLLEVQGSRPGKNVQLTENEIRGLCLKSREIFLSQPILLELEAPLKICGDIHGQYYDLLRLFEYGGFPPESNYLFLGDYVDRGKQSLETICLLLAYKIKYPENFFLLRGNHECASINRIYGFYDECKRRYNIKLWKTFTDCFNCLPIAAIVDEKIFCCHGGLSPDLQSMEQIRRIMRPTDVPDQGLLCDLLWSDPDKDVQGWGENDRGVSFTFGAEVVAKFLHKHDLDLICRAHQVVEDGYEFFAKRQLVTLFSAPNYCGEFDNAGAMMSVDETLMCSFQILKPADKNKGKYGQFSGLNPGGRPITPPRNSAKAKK
PP5 primary: PP5 phosphatase inhibitors, primary screen, biochemical, fluorescence. Serine/threonine-protein phosphatase 5 (Homo sapiens), P53041. purified PP5c, OMFP substrate fluorescence. inhibition, % at 6.7 µM. actives 0.18% (n = 320,000). AID 1987, 2009;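 active means inhibition above the campaign's mean inhibition across all tested compounds plus 3 SD, cut at about 9.5% in these data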
SKKanGAS inh: S. pyogenes SKKanGAS growth inhibitors in kanamycin, primary screen, streptokinase expression inhibitor project, SKKanGAS strain, BacTiter-Glo luminescence. 6 h. inhibition, % at 7.5 µM. actives 1.3% (n = 300,000). AID 1662, 2009;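 active means mean replicate score, as percent of positive control median, at least 50; inconclusive means mean below 50 but one replicate at or above 50; inactive means mean and every replicate below 50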;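 further: strain carries kanamycin resistance gene driven by streptokinase promoter and grows in 40 µg/ml kanamycin; loss of luminescence reflects streptokinase promoter inhibition or plain growth inhibition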
Beta cell apopt: inhibitors of cytokine-induced beta cell apoptosis, primary screen, luminescence; protection from apoptosis, % (concentration not given with the values); AID 435005, 2010; actives 0.8% (n = 300,000); INS-1E cytokine-induced death, ATP luminescence, 48 h; percent of positive-control rescue, neutral wells zero;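 active means Every replicate reaches about 75%, or at least half do and their mean reaches it too, limit read from the data; inconclusive means At least half of replicates reach the limit but their mean does not; inactive means Under half of replicates reach the limit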;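 further: higher means more ATP so stronger rescue from cytokine killing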
Hits are given with their value; . = inactive; ? = inconclusive; / = not tested or not shown. A selection: hits, their analogues and other compounds. The true share with any hit is near 3.1%.

SMILES | CSC inhib | PP1 counter | PP5 primary | SKKanGAS inh | Beta cell apopt
CC1=CC(=O)C(C(C)C)=C/C1=C(\c1cc(C(C)C)c(OP(=O)(O)O)cc1C)c1ccccc1C(=O)O | 101 | 15 | . | . | .
CCN(CC)CCNC(=O)c1cccc(NC(=O)C(=O)c2ccccc2NC(C)=O)c1 | . | . | . | . | .
CCCNC(=O)c1ccc(N2CCC3(CC2)CC(c2ccccc2)=NO3)c(NC(=O)c2cccc(OC)c2)c1 | . | . | . | . | /
COc1ccc(-c2sc3ccccc3c2C#Cc2cncn2C)cc1 | 138 | / | / | / | .
CC1CN(CC(O)COC(c2ccc(Cl)cc2)c2ccc(Cl)cc2)CC(C)O1 (stereo not given) | . | . | . | . | 106
CCCCn1c(-c2ccc(C(C)(C)C)cc2)nc2cc3[nH]c(=O)c(C(C)C)nc3cc21 | . | . | . | . | .
O=C(c1ccc(F)cc1)c1cc2ccc(O)cc2oc1=O | . | . | . | 65 | .
CCOC(=O)c1sc2c(c1C)c(=O)n(CCO)c(=O)n2Cc1ccccc1 | . | . | . | . | .
COc1ccc(C(=O)c2c(C)c3ccccc3n2CC(O)CNC(C)C)cc1 (stereo not given) | . | . | . | . | 102
Cc1ccc(NC(=O)c2nnn(CC(=O)Nc3ccc4c(c3)OCO4)c2N)cc1C | . | . | . | . | /
Cc1cc(/C=C2/SC(=O)NC2=O)c(C)n1-c1ccc(N2CCOCC2)cc1 | / | . | . | 90 | .
C=C(C)C(=O)N1CC2(CC(c3cccc(NC(=O)COc4ccc(Cl)cc4)c3)=NO2)C[C@@H]1C(N)=O (stereo not given in full) | . | . | . | . | 104
CN(Cc1ccc(N(C)C)cc1)C(=O)c1cc2ccccc2o1 | . | . | . | 60 | .
Cc1cc(NC(=O)CSc2nnc(-c3c[nH]c4ccccc34)n2-c2ccc(Cl)cc2)no1 | . | 15 | . | . | .
O=C(NC(=S)Nc1ccc(N2CCCCC2)c(Cl)c1)c1ccc2c(c1)OCCO2 | 89 | . | . | . | /
OC(COc1cccc2ccccc12)CN1CCN(c2ccccc2Cl)CC1 (stereo not given) | 114 | . | . | ? | .
CN(C)C(=O)COC(=O)c1ccccc1Nc1ccc(SC(F)F)cc1 | . | . | . | . | .
Cc1ccc2nc(Cl)c3cc(C(=O)N(CCN(C)C)Cc4ccco4)sc3c2c1 | 93 | . | . | . | .
CCCc1[nH]n(-c2nc3ccccc3s2)c(=O)c1C=NCCCN(CC)CC | . | 16 | . | . | /
C/C(CCN1CCc2nc(-c3ccccc3)c(-c3ccccc3)cc2C1)=N\O[C@@H](C)c1cc(-c2c(C)cc(C)cc2C)no1 | 78.3 | . | . | . | .
CCOC(=O)N1CCc2c(sc(NC(=O)c3ccc(Cl)s3)c2C(N)=O)C1 | 86 | . | . | / | /
O=[N+]([O-])c1ccc(/C=C/c2ccc3cccc(O)c3n2)cc1 | . | . | . | . | .
CCOC(=O)c1nn(-c2cccc(OC)c2)c2nc(Nc3ccccc3)cc(=O)n12 | / | . | . | 62 | .
CCOc1ccc(C(=O)NC(=S)Nc2ccc(NC(=O)CC)cc2)cc1[N+](=O)[O-] | . | . | . | 53 | .
Cc1ccc(NC(=O)CC(=O)c2ccc([N+](=O)[O-])cc2)cc1S(=O)(=O)Nc1cccc(Cl)c1 | . | 17 | . | . | .
SMILES | CSC inhib | PP1 counter | PP5 primary | SKKanGAS inh | Beta cell apopt
Cc1ccc(NC(=O)Cn2nnc(C(=O)Nc3ccc(C)c(C)c3)c2N)cc1 | . | 16.2 | . | . | .
O=C(N=Nc1c(O)[nH]c2ccc(Br)cc12)c1ccccc1-n1cccc1 | 80 | . | . | . | .
O=c1cnnc(N/N=C/c2ccccn2)[nH]1 | 120 | . | . | . | 106
COc1ccc(-c2nc(CS(=O)CC(=O)N3CCOCC3)c(C)o2)cc1OC (stereo not given) | . | . | . | . | .
S=C(NCCC(c1ccccc1)c1ccccc1)Nc1cccc(Cl)c1 | 122 | . | . | 102 | .
CC(=O)c1ccc(N2CCC(c3cc(-c4ccc(Cl)cc4Cl)n[nH]3)CC2)c([N+](=O)[O-])c1 | 118 | . | . | 80 | .
CCOC(=O)c1cnc2ccc(OCC)cc2c1N1CCN(c2ccccc2)CC1 | . | . | . | . | 105
Cc1ccc(S(=O)(=O)NC2=C(N3CCN(c4ccccc4F)CC3)C(=O)c3ccccc3C2=O)cc1 | . | . | . | . | .
Cc1ccc(NS(=O)(=O)c2cc(C(=O)Nc3cccc([N+](=O)[O-])c3)ccc2C)cc1 | . | . | . | . | .
COc1ccc(-c2cc(C(=O)N3CC4(C)CC3CC(C)(C)C4)no2)cc1OC (stereo not given) | 83 | . | . | . | .
CN(CC1CCCO1)S(=O)(=O)c1ccc(C(=O)Nc2ccc3c(c2)OCO3)cc1 (stereo not given) | . | . | . | . | .
Cc1c(Cl)c([N+](=O)[O-])nn1CCCC(=O)NCCc1ccccc1 | . | . | . | . | .
CC1CCN(c2nc3ccccc3nc2C(C#N)C(=O)NC2CCCCC2)CC1 (stereo not given) | . | . | . | 68 | .
CCCc1cc(=O)n2c(nc3ccccc32)[nH]1 | . | . | . | . | /
COc1cc(C)ccc1NC(=O)Cc1csc(NC(=O)Nc2ccccc2OC)n1 | . | . | . | 56 | .
Cc1cc(C(=O)COC(=O)C2=COCCO2)c(C)n1-c1cccc(F)c1 | . | . | . | . | .
CC(C)c1ccc(-n2c(-c3ccccc3)c[n+]3c2CCc2ccccc2-3)cc1 | / | / | / | . | /
Cc1cccc(OCC(=O)Nc2ccc(C(=O)Nc3ccccc3C(=O)O)cc2)c1C | . | . | . | 58 | .
Cc1ccc(/C=C/C(=O)Nc2ccc(Oc3ccccc3)cc2)o1 | 88 | . | . | . | .
Cc1cc([N+](=O)[O-])nn1CCCC(=O)Nc1cccc(Cl)c1Cl | . | . | . | . | .
CCOCc1nnc(NC(=O)CS(=O)(=O)c2ccc(C)cc2)s1 | . | . | . | . | .
COc1cc(/C=C2/SC(=S)N(Cc3ccccc3)C2=O)cc(Cl)c1O | 117 | . | . | 73 | .
Oc1ccccc1N=N/C(=N/Nc1ccccc1O)c1ccccc1 | . | . | . | . | .
CCOC(=O)c1c(C)[nH]c(C(=O)OCC(=O)N(C)c2c(N)n(Cc3ccccc3)c(=O)[nH]c2=O)c1C | . | . | . | / | .
COc1ccccc1CNC(=O)CN1C(=O)NC2(CCOc3ccccc32)C1=O (stereo not given) | . | / | / | / | .
SMILES | CSC inhib | PP1 counter | PP5 primary | SKKanGAS inh | Beta cell apopt
C=CCn1c(SCC(=O)N2CCOCC2)nc2scc(-c3ccco3)c2c1=O | . | . | . | . | .
Cc1ccc2nc(N3C(=O)C(O)=C(C(=O)c4ccc(C)o4)C3c3ccco3)sc2c1 (stereo not given) | . | 16 | . | / | .
COC(=O)[C@]1(CC(C)C)N[C@H](c2ccc(-c3ccc(F)cc3)cc2)[C@@H]2C(=O)N(C)C(=O)[C@@H]21 | . | . | . | . | .
O=C(Cn1c(NCCCO)nc2ccccc21)c1ccc(Cl)cc1 | . | . | . | . | .
CNC(=O)c1cc(C(=O)c2c(Cl)cccc2Cl)c[nH]1 | . | . | . | . | .
Cc1nn(C(C)C(=O)NCCCN2CCCCCC2)c(=O)c2cc3sccc3n12 (stereo not given) | . | . | . | . | .
COc1ccc(C(CCNCc2ccc(OC(C)C)cc2)c2ccccc2OC)cc1 (stereo not given) | 101 | . | . | . | 76
O=S(=O)(Nc1cccc(-c2ccc(N3CCCCCC3)nn2)c1)c1ccc(C(F)(F)F)cc1 | . | 17 | . | . | .

Screening results from PubChem.
